{
  "source": "PubChem BioAssay AID651692",
  "about": "(Broad Institute, 2012)",
  "note": "Entries with a potency or affinity are not part of this list. Activity calls are given as the source filed them.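 Rule for the calls: active = fitted half-maximal concentration for loss of cell signal no higher than twice the top valid tested concentration; inconclusive = flat curve at 30 to 70% inhibition, or poor fit; inactive = flat within 30%, signal rise, or potency above limit.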",
  "data": [
    {"experiment": "cytotoxicity toward MDA-MB-231 breast cancer cells – cell-based, CellTiter-Glo luminescence, cherry-pick, cytotoxicity control for RAD54 inhibitor project, dose response (AID 651692);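 note: 0% = median of sample compound wells and -100% = staurosporine control wells; more negative values mean stronger loss of viable cell signal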", "settings": "MDA-MB-231 viability, 24 h; series mostly up to 26 µM; activity change, negative = growth inhibition: at the top concentration", "values": [
      {"smiles": "Cc1cccc(-c2nc(NCCCN(C)C)c3ccccc3n2)c1", "activity change, negative = growth inhibition": "3.89% (inactive)"},
      {"smiles": "COc1cc2c(C#N)c(N3CCN(C)CC3)nc(N)c2c(N)n1", "activity change, negative = growth inhibition": "1.49% (inactive)"},
      {"smiles": "CN1CCN(c2nc(-c3ccncc3)nc3ccccc23)CC1", "activity change, negative = growth inhibition": "-2.94% (inactive)"},
      {"smiles": "Cc1nc2ccccc2c2oc(C(=O)NCCN3CCN(C)CC3)cc12", "activity change, negative = growth inhibition": "5.38% (inactive)"},
      {"smiles": "CCn1c(=N)c(C(=O)NCCCOC)cc2c(=O)n3cccc(C)c3nc21", "activity change, negative = growth inhibition": "5.29% (inactive)"},
      {"smiles": "CCOCCCn1c(=N)c(C(=O)NCCN2CCOCC2)cc2c(=O)n3cccc(C)c3nc21", "activity change, negative = growth inhibition": "1.54% (inactive)"},
      {"smiles": "CN(C)CCCNc1nc2cc(-c3ccc4c(ccn4C)c3)sc2c(=O)n1C", "activity change, negative = growth inhibition": "-4.29% (inactive)"},
      {"smiles": "COc1ccc(Cl)c2sc(N(CCN(C)C)C(=O)C3=COCCO3)nc12", "activity change, negative = growth inhibition": "3.13% (inactive)"},
      {"smiles": "O=C(NCCCN1CCOCC1)c1cnn2c(-c3ccccc3)cc(-c3ccccc3)nc12", "activity change, negative = growth inhibition": "-10.7% (inactive)"},
      {"smiles": "Cc1cc(C)c2nc(C)cc(Nc3ccc(C(=O)NCCO)cc3)c2c1", "activity change, negative = growth inhibition": "-0.096% (inactive)"},
      {"smiles": "COc1ccc2cc3cc(C(=O)NCCCN4CCOCC4)oc3nc2c1", "activity change, negative = growth inhibition": "17.1% (inactive)"},
      {"smiles": "Nc1c2ccccc2nc2ccccc12", "activity change, negative = growth inhibition": "6.25% (inactive)"},
      {"smiles": "O=C1C(c2ccc(F)cc2)N(C2CCCCC2)C(=O)CN1C1CCCC1", "note": "(centres undefined)", "activity change, negative = growth inhibition": "0.336% (inactive)"},
      {"smiles": "O=C(Nc1ccc(Nc2ccncc2)cc1)c1ccc(Nc2ccnc3ccc([N+](=O)[O-])cc23)cc1", "activity change, negative = growth inhibition": "2.9% (inactive)"},
      {"smiles": "CN(C)CCCNc1c2c(nc3ccccc13)CCC2", "activity change, negative = growth inhibition": "-11.5% (inactive)"},
      {"smiles": "CCOC(=O)c1c(NC(=O)c2ccc(S(=O)(=O)N3CCOCC3)cc2)sc2c1CCN(C)C2", "activity change, negative = growth inhibition": "-4.66% (inactive)"},
      {"smiles": "COc1ccc(Cc2c(-c3ccc(OC)c(OC)c3)nc3c(C)cc(Br)cn23)c(C)c1", "activity change, negative = growth inhibition": "16.1% (inactive)"},
      {"smiles": "COc1ccc2nc(C)cc(Nc3ccc(C)cc3)c2c1", "activity change, negative = growth inhibition": "3.03% (inactive)"},
      {"smiles": "CN(C)CCCNc1nc(-c2ccccc2)nc2ccccc12", "activity change, negative = growth inhibition": "4.91% (inactive)"},
      {"smiles": "COc1ccccc1Nc1nc(NCC2CCCO2)c2ccccc2n1", "note": "(centres undefined)", "activity change, negative = growth inhibition": "5.68% (inactive)"},
      {"smiles": "CCOc1ccc2[nH]c3c(NCCN(C)C)ncnc3c2c1", "activity change, negative = growth inhibition": "-4.38% (inactive)"},
      {"smiles": "CCN1CCN(C(=S)Nc2ccc3nc(N4CCN(CC)CC4)cc(C)c3c2)CC1", "activity change, negative = growth inhibition": "-3.41% (inactive)"},
      {"smiles": "CCOC(=O)c1c(NC(C)=O)sc2c(O)c(CN3CCN(CC)CC3)ccc12", "activity change, negative = growth inhibition": "4.29% (inactive)"},
      {"smiles": "COc1cc2nc(Nc3ccc(F)cc3)nc(N)c2cc1OC", "activity change, negative = growth inhibition": "14.2% (inactive)"},
      {"smiles": "COc1cc2nc(N3CCNCC3)nc(N)c2cc1OC", "activity change, negative = growth inhibition": "-7.31% (inactive)"},
      {"smiles": "CCN(CC)CCCNc1nc2cc(OC)c(OC)cc2c2nc(-c3ccccc3)nn12", "activity change, negative = growth inhibition": "-12.7% (inactive)"},
      {"smiles": "CCCC(c1nnnn1Cc1ccc(OC)cc1)N1CCN(c2ccccc2)CC1", "note": "(centres undefined)", "activity change, negative = growth inhibition": "11.4% (inactive)"},
      {"smiles": "COc1ccccc1NC(=O)CNC(=O)c1ccccc1", "activity change, negative = growth inhibition": "12.8% (inactive)"},
      {"smiles": "CC(=O)Nc1sc2c(c1-c1nc3ccccc3s1)CN(C(C)C)CC2", "activity change, negative = growth inhibition": "-13.2% [at 8 µM] (inactive)"},
      {"smiles": "CCN(CC)CCNc1cccc2sc3ccccc3c(=O)c12", "activity change, negative = growth inhibition": "-14.9% (inactive)"},
      {"smiles": "COc1ccccc1C1=NOC(Cn2c(NCCCO)nc3c2c(=O)n(C)c(=O)n3C)C1", "note": "(centres undefined)", "activity change, negative = growth inhibition": "3.77% (inactive)"},
      {"smiles": "CC(=O)Nc1cc(-c2ccc(N3CCN(C)CC3)cc2)cn2c(-c3ccc(S(C)(=O)=O)cc3)cnc12", "activity change, negative = growth inhibition": "-10.1% (inactive)"},
      {"smiles": "Cc1cccn2c(=O)c3cc(C(=O)NCCN4CCOCC4)c(=N)n(CCCN4CCOCC4)c3nc12", "activity change, negative = growth inhibition": "10.8% (inactive)"},
      {"smiles": "Cc1ccc(-c2nc(NCCN3CCOCC3)c3ccccc3n2)cc1", "activity change, negative = growth inhibition": "1.18% (inactive)"},
      {"smiles": "COc1ccc(Nc2nc(NCC3CCCO3)c3ccccc3n2)c(OC)c1", "note": "(centres undefined)", "activity change, negative = growth inhibition": "6.96% (inactive)"},
      {"smiles": "COc1ccccc1C(=O)C(O)c1ccccc1OC", "note": "(centres undefined)", "activity change, negative = growth inhibition": "2.24% (inactive)"},
      {"smiles": "c1ccc(CNc2c3ccccc3nc3ccccc23)cc1", "activity change, negative = growth inhibition": "-21% (inactive)"},
      {"smiles": "COc1ccc(CCNC(=O)c2cc3c(=O)n4ccccc4nc3n(CCCN3CCOCC3)c2=N)cc1OC", "activity change, negative = growth inhibition": "7.19% (inactive)"},
      {"smiles": "Cc1[nH]ccc2cc3nc4ccccc4c3cc12", "activity change, negative = growth inhibition": "-23.1% (inactive)"}
    ]}
  ]
}
